A short description of assay [1]: NCI Yeast Anticancer Drug Screen. Data for the rad50 strain (AID 155).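 Note: 0% = growth of vehicle-only cultures of the same strain.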 The following applies: S. cerevisiae rad50 strain growth inhibition; at 50.0 µM; active compounds read high. Put shortly: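 Vehicle-treated cultures provide the reference for the growth inhibition reported for compound-exposed, repair-deficient yeast.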
A short description of assay [2]: NCI Yeast Anticancer Drug Screen. Data for the mec2-1 strain (AID 157). Particulars: S. cerevisiae mec2-1 strain, at 50.0 µM, active compounds read high. The method, boiled down: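 Mutant yeast (mec2-1) grown with compound; growth inhibition relative to vehicle control reported.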
Assay [3] is described as follows: NCI Yeast Anticancer Drug Screen. Data for the sgs1 mgt1 strain (AID 161).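 Note: 0% = growth of cultures given vehicle only.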 Particulars: S. cerevisiae sgs1 mgt1 strain, at 50.0 µM, active compounds read high. Put shortly:
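Growth of a repair-deficient yeast mutant was monitored after compound treatment and expressed as inhibition relative to vehicle-treated cultures.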

A short description of assay [4]: NCI Yeast Anticancer Drug Screen. Data for the cln2 rad14 strain (AID 165).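 Note: 0% = growth equal to vehicle treated cultures.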 The following applies: S. cerevisiae cln2 rad14 strain, at 50.0 µM, active compounds read high. The method, boiled down: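 Readout is yeast growth inhibition versus vehicle-treated controls, using a strain with cln2 and rad14 alterations exposed to compound.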
Assay [5] is described as follows: NCI Yeast Anticancer Drug Screen. Data for the bub3 strain (AID 167). The following applies: S. cerevisiae bub3 mutant strain, at 50.0 µM, active compounds read high. Put shortly:
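Mutant yeast screening strain plus compound; vehicle-treated cultures serve as the 0% inhibition reference.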

Assay [6] is described as follows: NCI Yeast Anticancer Drug Screen. Data for the mlh1 rad18 strain (AID 175). Particulars: S. cerevisiae mlh1 rad18 strain growth inhibition; at 50.0 µM; active compounds read high. The method, boiled down:
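Genetically defined yeast (DNA repair-deficient) exposed to compounds; growth inhibition determined relative to vehicle.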

The structures appear in SMILES notation. The panel holds about 79,000 compounds, 15% with a hit somewhere; the sample as a whole holds those more often. Unmarked numbers belong to inactive results. Active and inactive are the calls of the source. Cut-off read from the data, not from the text of the source: active = growth inhibition above about 70%; inactive = the rest.

`CCOC(=O)CSc1[nH]c2nc(C)nc(Cl)c2c1C#N`: the growth inhibition in assay [1] is -20.7%; in assay [2], 8.3%; in assay [3], -5.2%; in assay [4], -6.65%; in assay [5] it was -3.45%; in assay [6] it was 16.6%.

On to `O=[N+]([O-])c1ccc(/C=C2/c3ccccc3-c3nc4ccccc4cc32)cc1`, for which the growth inhibition in assay [1] was 21.9%; in assay [2], -2.55%; in assay [3] it was -2.9%; in assay [4], -2.6%; in assay [5] it was 7.3%; in assay [6], 20.8%.

Take `Cc1cc(-c2ccccc2)cc(C[n+]2ccccc2)[n+]1-c1ccccn1`: the growth inhibition in assay [1] is 12.8%; in assay [2], 6.2%; in assay [3] it was 9.2%; in assay [4], -3.8%; in assay [5] it was 2.2%; in assay [6], 18.9%.

On to `N#Cc1c2c(c(=O)n3c1[nH]c1ccccc13)CCC2`, for which the growth inhibition is -23.9% in assay [1]; 11.4% in assay [2]; -15.6% in assay [3]; -3.25% in assay [4]; -1.6% in assay [5]; -8.2% in assay [6].

Consider `COCCCN1CC(=O)N2Cc3ccccc3CN2C(=O)C1`, for which the growth inhibition is -9.15% in assay [1]; -13% in assay [2]; -15.2% in assay [3]; -3.6% in assay [4]; 2.95% in assay [5]; -4.6% in assay [6].

`Nc1nc(C2CCCC2)c(Br)c(=O)[nH]1`: the growth inhibition in assay [1] was -24.2%; in assay [2] it was -3.75%; in assay [3] it was -17.4%; in assay [4], 2.45%; in assay [5], 2.7%; in assay [6], -8.75%.

With `O=C(COc1ccc(Cl)cc1)Oc1c(Cl)cc(Cl)cc1Cl`, the growth inhibition is 96.4% (active) in assay [1]; 97.8% (active) in assay [2]; 98.7% (active) in assay [3]; 96.8% (active) in assay [4]; 98.2% (active) in assay [5]; 98% (active) in assay [6].

For the compound `Cc1ccc(S(=O)(=O)O/N=C2\CCC\C2=C/c2ccccc2)cc1`, the growth inhibition was 7.65% in assay [1]; -2.25% in assay [2]; 26% in assay [3]; 14.6% in assay [4]; -8.55% in assay [5]; 23.8% in assay [6].

As to `O=C(/C=C/c1cccc2ccccc12)c1ccccc1Cl`, the growth inhibition in assay [1] was 52.9%; in assay [2] it was -9.25%; in assay [3], 7.65%; in assay [4], 16.9%; in assay [5], -6.65%; in assay [6], 35.2%.

`CCOC(=O)C1C(NNC(N)=O)CN(C(=O)OCC)C1C(=O)OCC` (stereo not given): the growth inhibition in assay [1] was -9.2%; in assay [2] it was -5.8%; in assay [3] it was -15.9%; in assay [4] it was 0.4%; in assay [5], 8.45%; in assay [6], 10.4%.

Consider `CCOC(=O)C1C(c2ccccc2)ON(c2ccccc2)C1c1cccc([N+](=O)[O-])c1` (stereo not given), for which the growth inhibition in assay [1] is 22.2%; in assay [2] it was 3.9%; in assay [3] it was -4.05%; in assay [4] it was -11.5%; in assay [5], 3.3%; in assay [6], 1.65%.

Consider `O=C(CCc1ccc(O)cc1)c1c(O)cc(O)cc1O`, for which the growth inhibition in assay [1] is -5.3%; in assay [2] it was -29.9%; in assay [3], -11.3%; in assay [4], 12.9%; in assay [5], -11.2%; in assay [6], -9.05%.

In the case of `Nc1c(Cl)ncnc1NCCc1ccccc1`, the growth inhibition is -3.35% in assay [1]; -16.1% in assay [2]; -15.4% in assay [3]; -45.1% in assay [4]; -11.8% in assay [5]; -11.8% in assay [6].

With `COC(=O)c1ccc(/C=C2\N=C(C)OC2=O)cc1`, the growth inhibition in assay [1] was -17.9%; in assay [2] it was -28.6%; in assay [3], 0.6%; in assay [4], 12.2%; in assay [5] it was -22.8%; in assay [6], -17.9%.

Consider `CC(C)C(CNC(=O)c1ccc([N+](=O)[O-])cc1)(C(C)C)C(C)C`, for which the growth inhibition in assay [1] was -2.6%; in assay [2], -36.2%; in assay [3], -3.85%; in assay [4], -3.7%; in assay [5] it was 17.8%; in assay [6], -1.65%.

As to `FC(F)(F)c1nnc(-c2ccccc2)nn1`, the growth inhibition in assay [1] is -8.8%; in assay [2], -16.1%; in assay [3], -11.4%; in assay [4] it was -36.6%; in assay [5], -14.8%; in assay [6], -8.5%.

As for `O=C1CC(C(=O)O)C(C(Cl)(Cl)Cl)O1` (stereo not given), the growth inhibition was -18.9% in assay [1]; -26.4% in assay [2]; 1.8% in assay [3]; -22.7% in assay [4]; -6.7% in assay [5]; -1.2% in assay [6].

Regarding `CN(C)c1ccc(/C=N\NC(=S)Nc2ccc3cn[nH]c3c2)cc1`, the growth inhibition in assay [1] was 20.9%; in assay [2], -10.9%; in assay [3] it was -1.15%; in assay [4] it was 8.1%; in assay [5], 23.3%; in assay [6], -9.5%.

For `O=C1C=C[C@@H](COC2OC(CO)C(O)C(O)C2O)O1` (stereo not given in full), the growth inhibition is 6.35% in assay [1]; -28.8% in assay [2]; 5.25% in assay [3]; 15.8% in assay [4]; 24.9% in assay [5]; 27.8% in assay [6].

For `COc1ccc(C(O)C2CCCN(C)S2(=O)=O)cc1` (stereo not given), the growth inhibition in assay [1] is 13.4%; in assay [2], 21.9%; in assay [3] it was 2.75%; in assay [4], 15.5%; in assay [5], 30.6%; in assay [6] it was 15.6%.
